Here are results for 44 molecules from PubChem BioAssay AID1478 (National Center for Advancing Translational Sciences (NCATS), 2009).

Hit rate of the full screen: of about 200,000 compounds, about 860 (0.43%) were called active. For the sample, actives were picked, then their nearest neighbours and some compounds at random. Unmarked numbers belong to inactive results. Calls follow the shape of the dose curve; as a rule, active = well fitted inhibition curve with a large enough effect; inconclusive = small, poorly fitted or top-dose-only effect; inactive = flat fitted curve, though single readings scatter.
Potency is read from the fitted curve at half-maximal effect.

In this test the target is Cruzipain (Trypanosoma cruzi) (UniProt P25779). Put plainly: qHTS Assay for Promiscuous and Specific Inhibitors of Cruzain (with detergent). Also: nearly all actives have a fitted effect of over 40% in size. The settings on record: purified cruzain, Z-FR-AMC fluorescence, 0.01% Triton. As for the experimental part: Cruzain (3.4.22.51) is a cysteine protease from the tropical parasite Trypanosoma cruzi. Dual qHTS experiment was performed against the NCGC compound collection in order to 1) identify novel inhibitors of the enzyme and 2) profile the compound collection for promiscuous inhibitors operating via colloidal aggregation (by performing detergent-free and detergent-containing comparison screens). Cruzain was assayed by the use of fluorogenic coumarin-based substrate Z-FR-AMC: proteolytic cleavage releases AMC, whose fluorescence is measured at 360 nm excitation and 450 nm emission. Purified cruzain was supplied by the labs of Prof. James McKerrow and Brian Shoichet, UC San Francisco.
Sequence of Cruzipain (Trypanosoma cruzi) (P25779 123-467 limits assumed): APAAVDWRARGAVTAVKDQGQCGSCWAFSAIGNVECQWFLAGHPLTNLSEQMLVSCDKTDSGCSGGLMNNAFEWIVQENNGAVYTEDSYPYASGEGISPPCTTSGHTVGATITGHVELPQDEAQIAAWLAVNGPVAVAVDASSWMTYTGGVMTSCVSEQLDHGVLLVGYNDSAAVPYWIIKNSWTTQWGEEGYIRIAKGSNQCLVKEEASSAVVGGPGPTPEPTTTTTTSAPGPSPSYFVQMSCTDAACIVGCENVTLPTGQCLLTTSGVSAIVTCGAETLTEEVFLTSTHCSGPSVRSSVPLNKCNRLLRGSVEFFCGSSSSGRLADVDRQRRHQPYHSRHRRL
This assay had 0.01% Triton X-100 concentration. See also releated assay "qHTS Assay for Promiscuous and Specific Inhibitors of Cruzain (without detergent)" with 0.00005% Triton X-100.
See following references for additional details:
Assay Provider: Shoichet, Brian; University of California, San Fancisco
Screening Center PI: Austin, C.P.
Screening Center: NIH Chemical Genomics Center [NCGC]
Buffer: 100 mM Sodium Acetate, pH 5.5, 5 mM DTT, Triton X-100 concentration: 0.01%.
Buffer in columns 3 and 4 as negative control (no enzyme).
Substrate solution: 2 uM final concentration of Z-FR-AMC (catalog number I-1160, Bachem) dispensed throughout the plate.
Enzyme: 1.5 nM Cruzain final concentration in columns 1, 2, 5-48. Column 1 is neutral (100% activity). Column 2 contained titration of covalent inhibitor K11777, starting concentration 1 mM, then 1:2 dilution in duplicate).
Three uL of enzyme or buffer were dispensed to 1536-well Greiner black solid bottom plates. Compounds and controls (23 nL) were transferred via Kalypsys PinTool. The plates were incubated for 15 min at room temperature, and then 1 uL of substrate solution was added to start the reaction. The plates were immediately transferred to and read 4 times every 30 seconds for 2 min on ViewLux High-throughput CCD imager (Perkin-Elmer) using 360 nm excitation and 450 nm emission fluorescence protocol. The fluorescence intensity difference between the third and the first time points (time lapse of 60 seconds) was used to compute reaction progress.
For `Cc1ccc(-c2c3c(=O)n(C)c(=O)n(C)c3cn2-n2cnnc2)cc1`, the Potency is 10 µM (active).

As to `COc1ccc2[nH]c3c(c2c1)CCN(C(=O)CCC1CCCC1)C3c1ccc(F)cc1` (centres undefined), the max response, negative = inhibition is 7.03%.

With `CCc1nc(-c2cc(S(=O)(=O)N3CCN(c4ccc(OC)cc4)CC3)ccc2OC)no1`, the max response, negative = inhibition is -3.17%.

Regarding `CC(=O)Nc1ccc(NC(=O)C2CCCN(S(=O)(=O)c3ccc4c(c3)CCCC(=O)N4)C2)cc1` (centres undefined), the max response, negative = inhibition was -1.66%.

`Cc1ccc(-c2cnc(C3CC3)o2)cc1S(=O)(=O)Nc1cccc(C)c1C`: the max response, negative = inhibition was -6.32%.

In the case of `COc1cc(NC(=S)NCCSc2ccc(C)cc2)cc(OC)c1`, the Potency was 2 µM (active).

For the molecule `COc1ccc2c(Sc3ccc(C)cc3)c(C(=O)NC(C)c3ccccc3)[nH]c2c1` (centres undefined), the max response, negative = inhibition was -7.2%.

`Cc1ccccc1OCc1nc2c3cnn(-c4ccccc4F)c3ncn2n1`: the max response, negative = inhibition was -0.812%.

As for `COCCNC(=O)COc1ccccc1C`, the max response, negative = inhibition was 1.74%.

Take `O=C(NCc1ccc2c(c1)CCN2C(=O)c1ccccc1)c1ccccc1`: the max response, negative = inhibition is 1.91%.

`Cc1ccc(NC(=O)c2cc(S(=O)(=O)NCCC3=CCCCC3)ccc2F)cc1C`: the max response, negative = inhibition was 1.53%.

For the molecule `Cc1ccc(NC(=O)CSc2nnc3[nH]c(=O)cc(C)n23)cc1Cl`, the max response, negative = inhibition is -1.01%.

Turning to `O=C(CCc1nc(CN2CCN(S(=O)(=O)c3ccc(Br)cc3)CC2)no1)N1CCCCC1`, the max response, negative = inhibition is -0.641%.

As for `COc1cc(-c2noc(-c3ccc(N4CCCC4)c([N+](=O)[O-])c3)n2)cc(OC)c1OC`, the max response, negative = inhibition was -7.32%.

In the case of `O=C(OCN1C(=O)c2ccccc2C1=O)/C(=C\c1ccco1)NC(=O)c1ccccc1`, the Potency was 0.316 µM (active).

As for `Cc1cc(C(=O)Nc2ccccc2N2CCOCC2)c2ccccc2n1`, the max response, negative = inhibition is 7.98%.

`Cc1cc(C)nc(N(C#N)CC(=O)Nc2ccccc2)n1`: the max response, negative = inhibition is 7.7%.

Regarding `COc1ccccc1-n1c(-c2ccc(C)cc2)cn2c3c(=O)n(C)c(=O)n(C)c3nc12`, the max response, negative = inhibition was 0.477%.

Regarding `Cc1nnnn1/C(=C\c1ccccc1)C(=O)OCC(=O)N1CC2(C)CC1CC(C)(C)C2` (centres undefined), the max response, negative = inhibition was -0.133%.

Turning to `CCOc1ccccc1NC(=O)CSc1ncc(S(=O)(=O)c2ccc(C(C)(C)C)cc2)c(=O)[nH]1`, the Potency is 28.2 µM (active).

For `Cc1cccc(NC(=O)CSc2ncc(-c3ccccc3)[nH]2)c1C`, the max response, negative = inhibition was -4.22%.

Regarding `CN(C)c1ccc(-c2nc(NCCN3CCOCC3)c3ccccc3n2)cc1`, the max response, negative = inhibition is -4.87%.

As to `COc1ccc(C)cc1-n1nnnc1SCC(=O)c1cc(C)n(Cc2ccco2)c1C`, the max response, negative = inhibition was -1.61%.

In the case of `COc1ccccc1NC(=O)CCC(=O)N1CC(C)Oc2ccc(C)cc21` (centres undefined), the max response, negative = inhibition was -2.9%.

On to `Cc1ccc(CSc2nc3ccsc3c(=O)n2CCC(C)C)cc1`, for which the max response, negative = inhibition was -1.1%.

With `Cc1ccc(C(=O)COC(=O)C(Cc2c[nH]c3ccccc23)NC(=O)c2ccc(Br)cc2)cc1` (centres undefined), the max response, negative = inhibition is -0.996%.

Turning to `Cc1ccc(-c2noc(-c3nnn(-c4cccc(C(F)(F)F)c4)c3N)n2)cc1`, the max response, negative = inhibition was 0.534%.

Take `CCOc1ccc(CNC(=O)c2cc(-c3ccc(Cl)s3)nc3ccccc23)cc1`: the max response, negative = inhibition was -0.709%.

For `CCOc1ccc(N2CC(C)Cn3c2nc2c3c(=O)n(Cc3c(F)cccc3Cl)c(=O)n2C)cc1` (centres undefined), the max response, negative = inhibition is -3.27%.

Turning to `NC(=S)N/N=C/c1coc2cc(Cl)ccc2c1=O`, the max response, negative = inhibition was -8.88%.

As for `O=C(Nc1nnc(SCc2ccccc2)s1)c1ccco1`, the max response, negative = inhibition is 0.832%.

Consider `O=C(CCOc1ccccc1)N(Cc1cccnc1)c1nc2ccc(Cl)cc2s1`, for which the max response, negative = inhibition was -5.3%.

For the molecule `Cc1ccc(CNS(=O)(=O)c2ccc(C(=O)N(C)C)s2)cc1`, the max response, negative = inhibition was -0.386%.

`CCOc1cc(-c2nnc(SCC(=O)NC3CCCCC3)nc2-c2ccc(OC)c(OCC)c2)ccc1OC`: the max response, negative = inhibition was 0.915%.

In the case of `O=C(COc1ccccc1)NCCc1nc2ccccc2[nH]1`, the Potency is 15.8 µM (active).

With `CC(C)Oc1c(Br)cc(Br)cc1/C=N/NC(N)=S`, the Potency is 0.708 µM (active).

Turning to `Cc1ccc(-c2c3c(=O)n(C)c(=O)n(C)c3cn2-c2ccccc2O)cc1`, the max response, negative = inhibition was 0.548%.

On to `CCOC(=O)c1ccc(-n2c(CCC(=O)O)ccc2-c2ccccc2)cc1`, for which the max response, negative = inhibition is -12%.

As to `COCCn1c(SCC(=O)c2cc(C)ccc2C)nc2cc(C(=O)NC3CCCC3)ccc2c1=O`, the max response, negative = inhibition was -0.0872%.

Regarding `O=C(NCc1ccccn1)c1cc(-c2ccccc2Cl)on1`, the max response, negative = inhibition was -2.6%.

For the molecule `Cc1ccc(Cn2c(CNC(=O)Cc3cccc(C)c3)nc3cccnc32)cc1`, the max response, negative = inhibition is -1.98%.

As to `Cc1cccc(C(=O)NCCCN2CCCC2=O)c1`, the max response, negative = inhibition was 6.06%.

As to `CCn1c(=N)c(S(=O)(=O)c2ccc(F)cc2)cc2c(=O)n3ccccc3nc21`, the Potency was 22.4 µM (active).

Regarding `COc1ccc(OC)c(CNC(=O)Cn2nc(C)c3c(C)n(-c4ccccc4)nc3c2=O)c1`, the max response, negative = inhibition is -2.6%.
